# Active and inactive are the calls of the source. How the calls were made is not given here.
# Test: Biochemical counterscreen for C difficile toxins, absence of UDPG, inhibitor dose response (AID 720650)
# Details: series mostly up to 19.5 µM; activity change, negative = inhibition: at the top concentration
Compound,"activity change, negative = inhibition",AC50
Cc1ccc2c(c1)-c1c(cnn1CC(=O)NC(C)CCc1ccco1)CO2 (centres undefined),-12.6% (inactive),–
CCOC(=O)Nc1ccc(OC(=O)Oc2ccc(NC(=O)OCC)cc2)cc1,–,> 39 µM (inactive)
CCOC(=O)N1CCC(c2cc(=O)n3[nH]c(-c4ccccc4)cc3n2)CC1,-11.1% (inactive),–
Cc1ccc(NS(=O)(=O)c2ccc(C)c(NC(=S)NCCN3CCOCC3)c2)c(C)c1,-7.1% (inactive),–
CNC(=S)N/N=C/c1c(C(=O)OC)cnn1-c1ccc(F)cc1F,-6.87% (inactive),–
C[N+]1(CCCCSc2ccc(O)cc2)CCCCC1,–,> 39 µM (inactive)
COc1ccc(CNC(=O)C2CCN(S(=O)(=O)c3c(C)noc3/C=C/N(C)C)CC2)cc1,-8.74% (inactive),–
CC(=O)c1cccc(-c2ccnc3c2CC(C(=O)NCc2ccccc2)O3)c1 (centres undefined),-7.26% (inactive),–
O=C(O)c1ccc(-n2nnc3ccccc32)c([N+](=O)[O-])c1,11.4% (inactive),–
COc1cc(/C=C(\C#N)C(=O)Nc2ccc3c(c2)OCCO3)ccc1O,–,> 39 µM (inactive)
CS(=O)(=O)N1CCc2cc(C(=O)Nc3ccc(O)cc3)ccc21,–,14.8 µM (active)
CN1C(=O)C(c2nnc(Nc3cccc4ccccc34)s2)C2CC1(C)Oc1ccccc12 (centres undefined),-14.1% (inactive),–
Cc1noc(/C=C/c2ccccc2F)c1S(=O)(=O)N1CCC(C(=O)N2CCN(C)CC2)CC1,-4.2% (inactive),–
Cc1cccc(NC(=O)c2ccc(N3CCOCC3)c([N+](=O)[O-])c2)n1,-21.8% (inactive),–
CC(Sc1nc2ccccc2n1C)C(=O)Nc1ccc(N2CCOCC2)cc1 (centres undefined),-16.8% (inactive),–
COc1ccc(CNC(=O)C2=CC(c3ccc(OC)c(OC)c3)=NS(=O)(=O)N2C)cc1,–,> 39 µM (inactive)
ON=C1c2ccccc2-c2ccc(O)cc21,–,7.21 µM (active)
O=C(NC(=S)Nc1ccc(O)cc1)c1ccccc1Cl,–,13.3 µM (active)
CCCCNS(=O)(=O)c1ccc(OCC(=O)OC)cc1,0.773% (inactive),–
O=C(C[C@@H]1CC[C@@H]2[C@H](COC[C@@H](O)CN2C(=O)Nc2ccc(Cl)c(Cl)c2)O1)NCc1ccncc1,-7.79% (inactive),–

Compound,"activity change, negative = inhibition",AC50
Cc1c(CCCC(=O)O)sc(N)c1C(=O)c1cccc(C(F)(F)F)c1,-5.33% (inactive),–
COc1cc(/C=C/C(=O)OCC(=O)Nc2ccc(S(N)(=O)=O)cc2)ccc1O,-2.24% (inactive),–
Cc1cc(C(=O)NNc2ccc(C)c(C)c2)no1,–,0.287 µM (active)
Cc1cscc1-c1nc(NCC2CC2)nc2ccsc12,7.56% (inactive),–
COc1ccc(/C=C/c2nc3ccccc3n2C)cc1,–,> 39 µM (inactive)
CCCc1[nH]c(=O)c(C#N)c2c1CCCC2,-11.3% (inactive),–
CC1CCCN(C(=S)Nc2ccc(F)cc2)C1 (centres undefined),-12.2% (inactive),–
Cc1nc(-c2ccccn2)nc(SCC(=O)c2ccc(F)cc2)c1Cl,-7.34% (inactive),–
COc1cc(-c2n[nH]c(=S)n2/N=C/c2cccn2C)cc(OC)c1OC,-11.9% (inactive),–
CC(=O)C1=CCC(c2ccc(C)cc2)N(S(=O)(=O)c2ccc(C)cc2)C1 (centres undefined),–,> 39 µM (inactive)
CN1C(=O)c2cc(NC(=O)Nc3ccccc3Cl)ccc2OC[C@H]2O[C@@H](CC(=O)NCCCN3CCOCC3)CC[C@H]21,-6.9% [at 21 µM] (inactive),–
CCOc1ccccc1/C=C/c1onc(C)c1S(=O)(=O)N1CCC(C(=O)NC(C)(C)C)CC1,-3.36% (inactive),–
COc1ccc(C2=NS(=O)(=O)N(C)C(C(=O)NCc3ccccc3)=C2)cc1OC,-0.969% (inactive),–
Nc1ccc2c(c1)[nH]c(=O)c1cc(N)ccc12,–,13 µM (active)
Cc1cccc(/C=C/c2onc(C)c2S(=O)(=O)N2CCC(C(=O)NC(C)C)CC2)c1,-6.17% (inactive),–
Cc1nn(C)cc1-c1n[nH]c(=S)n1-c1ccc(F)cc1,-5.26% (inactive),–
Cn1cc(S(=O)(=O)CC(=O)N2CCCc3ccccc32)c2ccccc21,-8.72% (inactive),–
CCCN1CCN(C(=O)C2CCN(S(=O)(=O)c3c(C)noc3/C=C/c3ccc(C)cc3)CC2)CC1,-11.9% (inactive),–
Cc1ccn2c(Cc3ccccc3)c(-c3ccc(F)cc3)nc2c1,-13.8% (inactive),–

# Reference: PubChem BioAssay AID720650 (Broad Institute, 2013)
